Source: PubChem BioAssay
TRPML1 inh: blocks the human TRPML1 channel | Q9GZU1 | TRPML1-inducible cells, Ca2+ dye fluorescence, FDSS; stronger effect = lower value; inhibition of EC80 agonist-evoked calcium signal | activity change, negative = inhibition, % (concentration not given with the values) | 390,000 tested, 0.02% active | AID 624415; in the data active means activity change below about -50%; inconclusive means between about -30% and that limit;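 further: stimulus is agonist 54-4 at its EC80 concentration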
Target sequence (Q9GZU1 whole entry, looked up): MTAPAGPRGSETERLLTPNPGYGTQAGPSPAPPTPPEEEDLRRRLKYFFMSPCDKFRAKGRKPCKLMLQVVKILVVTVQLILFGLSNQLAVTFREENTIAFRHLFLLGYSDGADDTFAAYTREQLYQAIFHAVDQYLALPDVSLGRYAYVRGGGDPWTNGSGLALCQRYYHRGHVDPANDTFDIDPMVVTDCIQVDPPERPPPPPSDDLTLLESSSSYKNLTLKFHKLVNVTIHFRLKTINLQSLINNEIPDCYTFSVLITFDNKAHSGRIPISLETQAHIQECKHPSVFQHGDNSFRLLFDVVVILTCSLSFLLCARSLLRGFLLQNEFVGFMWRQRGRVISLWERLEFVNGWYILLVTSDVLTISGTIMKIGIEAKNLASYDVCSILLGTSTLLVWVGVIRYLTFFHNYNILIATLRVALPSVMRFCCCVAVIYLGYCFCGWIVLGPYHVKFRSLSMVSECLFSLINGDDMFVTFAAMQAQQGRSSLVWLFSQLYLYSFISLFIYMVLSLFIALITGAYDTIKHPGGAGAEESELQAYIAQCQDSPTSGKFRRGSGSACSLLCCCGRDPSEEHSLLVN
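Calcium fluorescence in TRPML1-DL cells induced overnight with Tet: a 110 s read after compound pin addition, then a 110 s antagonist read after challenge with 54-4 at 4 uM final (EC80).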
RGS4 inh: inhibitors of human regulator of G protein signaling 4. 390,000 tested, 0.039% active. Transcreener GDP fluorescence polarization, RGS4-accelerated GTP hydrolysis. P49798. Potency, µM (top dose mostly 114 µM), most hits filed as inhibitors. AID 504845; further: nearly all actives have a fitted effect of over 75% in size
Target sequence (P49798 whole entry, looked up): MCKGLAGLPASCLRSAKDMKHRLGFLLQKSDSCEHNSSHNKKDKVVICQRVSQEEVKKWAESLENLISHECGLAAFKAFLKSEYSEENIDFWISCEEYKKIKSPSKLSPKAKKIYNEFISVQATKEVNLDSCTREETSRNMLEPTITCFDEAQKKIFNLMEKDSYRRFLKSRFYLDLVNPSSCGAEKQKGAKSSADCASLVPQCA
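MLSMR compounds (23 nl, pin-transferred) preincubated 10 min at room temperature with a 500nM (2x) first reagent, then RGS4 at 900nM (2x) plus Transcreener GDP mix added; fluorescence polarization (620/688 nm) read before and after 90 min at 30 °C.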
TRPML1 agonist: agonists of human TRPML1 channel; activation, % (no concentration beside the values); 410,000 tested, 0.12% active; Q9GZU1; TRPML1-expressing cells, Ca2+ dye fluorescence, FDSS; in the data active means activation above about 50%; inconclusive means mostly about 30% to 49%
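Calcium fluorescence on an FDSS kinetic reader gave the read-out. Tet-induced TRPML1-DL cells were plated overnight, dye-loaded (Ca8 with quencher, 45-90 min, room temperature, dark), then read 110 s after compound addition, and again 110 s after 4uM final 54-4 (EC80).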
TRPV1 agonist: activates the human vanilloid receptor TRPV1. Q8NER1. TRPV1-expressing cells, Fluo-8 calcium influx, agonist mode. activation, % at 8.33 µM. 320,000 tested, 0.19% active; in the data active means activation above about 80%; inconclusive means between about 30% and that limit
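Cells expressing TRPV1 were dye-loaded with Fluo-8 and read kinetically: 10 s baseline, 3 min after compound (agonist portion), then 2 min after EC20 capsaicin (allosteric enhancer portion). Calcium-bound dye fluorescence at 480/520 nm.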
A-T KAP1 phos: potential ataxia-telangiectasia treatment | F2112 A-T fibroblasts, KAP-1 phosphorylation AlphaLISA; neocarzinostatin DNA damage 30 min before lysis | Potency, µM (titrated, usually from 57.5 µM), usual class: activators | 320,000 tested, 0.19% active | AID 485349; further: nearly all actives have a fitted effect of over 45% in size
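ATM-like activity read as KAP-1 phosphorylation via AlphaLISA donor/acceptor antibody pairs after lysis and 6 hr at 25C. Cells were ATM-null patient fibroblasts (F2112, hTERT), dosed 60 min, then exposed to the DSB inducer NCS for 30 min.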
TRPV1 PAM: human TRPV1 potentiation; Q8NER1; TRPV1-expressing cells, Fluo-8 calcium influx, capsaicin EC20 potentiation; potentiation, % at 8.33 µM; 320,000 tested, 0.02% active; AID 540277; in the data active means potentiation above about 80%; inconclusive means between about 30% and that limit
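TRPV1-expressing cells were cultured overnight at 35.5C and loaded with Fluo-8 calcium dye for 40 to 90 min at room temperature. After a 10 s baseline, compound was added and calcium influx was read kinetically for 3 min (ex 480/em 520 nm).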
Each line names hits and unclear results; the compound was inactive in the other large screens; ! = not confirmed by another sample. Sampled rows, rich in hits. Any-hit rate of the full collection: about 0.5%. Unless noted, the call rests on the fitted dose curve; in most records, active means well fitted curve in the direction sought with a large enough effect; inconclusive means small, poorly fitted or top-dose-only effect, or another doubt; inactive means no such curve, though single readings can be large; an effect the other way counts as inactive or inconclusive.

Cc1cccc2[nH]c(CN(C)C(=O)C3CCC(=O)N(C4CC4)C3)nc12 (stereo unspecified)	none
O=c1oc2c(CN3CCCC3)c(O)ccc2cc1-c1ccccc1	none (no result: TRPV1 agonist, A-T KAP1 phos, TRPV1 PAM)
O=C(c1ccco1)N1CCCC(Nc2ccc3c(c2)OCCO3)C1 (stereo unspecified)	TRPV1 agonist inconclusive
Cc1c(N=c2scc(-c3ccccc3)n2CCO)c(=O)n(-c2ccccc2)n1C	none
Nc1ccc(C(=O)c2cccs2)cc1[N+](=O)[O-]	none
Cc1c(N=c2scc(-c3ccccc3)n2C)c(=O)n(-c2ccccc2)n1C	TRPV1 PAM 94.6
CC1CCN(S(=O)(=O)c2ccc(C(C)C)cc2)CC1	TRPML1 agonist 114.9
Cc1cc(C)n(C(=O)COc2ccccc2[N+](=O)[O-])n1	none (no result: TRPV1 agonist, TRPV1 PAM)
N#C/C(=C\c1coc2ccc(O)cc2c1=O)C(=O)Nc1nc2ccccc2s1	RGS4 inh inconclusive, TRPML1 agonist 72, TRPV1 agonist inconclusive
Cc1ccccc1-c1cc(=O)c2c(O)cccc2o1	A-T KAP1 phos 40µM
NC(=O)c1cc2ccccc2oc1=NCc1ccccc1	none
O=C(CSc1nc2ccc(Nc3nc(N4CCOCC4)nc(N4CCOCC4)n3)cc2s1)Nc1ccccc1Cl	TRPML1 agonist inconclusive
Nc1c(S(=O)(=O)c2ccccc2)c2nc3ccccc3nc2n1Cc1ccco1	RGS4 inh inconclusive, A-T KAP1 phos 22µM
Cc1ccc(CNC(=O)c2cccc3c2C(=O)c2ccc(N4CCCCC4)cc2S3(=O)=O)cc1	TRPML1 agonist 50
CCOC(=O)C(/C=C(\C#N)C(=O)OCC)=C(/N)N1CCN(c2ccc(Cl)cc2)CC1	TRPML1 agonist 69
NC(=O)C1=C[C@@H](c2ccc(C(F)(F)F)cc2)C[C@@H](OCc2ccc(CO)cc2)O1	none
CCOC(=O)N1CCN(c2ccc(Cl)cc2)CC1	TRPV1 agonist inconclusive
CC(C)(C)c1ccc(/C=N/OCC(=O)NCc2ccc(F)cc2)cc1	TRPV1 agonist 91.6
COc1ccc(-n2c(=S)[nH]c3ccccc32)cc1	none (no result: A-T KAP1 phos)
Cc1cccc(NC(=O)COc2cccc3c(=O)n(C)ccc23)c1C	none (no result: TRPV1 agonist, A-T KAP1 phos, TRPV1 PAM)
C=CCn1c(=O)[nH]c2nc3cc(N=CN(C)C)c(C)cc3nc2c1=O	none
Cc1ccc(-c2cn3nc(-c4ccccc4)c(-c4ccccc4)nc3n2)cc1	TRPV1 agonist inconclusive, A-T KAP1 phos 28µM
CCOCCCNC(=O)c1ccc2c(=O)n(CCCOCC)c(=S)[nH]c2c1	none
N#C/C(=C\c1ccccc1[N+](=O)[O-])C(=O)NCc1ccccc1	none
O=C1c2ccccc2CN1CCSC(=S)N1CCOCC1	none
O=c1oc2c(CN3CCCCCC3)c(O)ccc2cc1-c1nc2ccccc2[nH]1	TRPV1 agonist inconclusive, A-T KAP1 phos 16µM (no result: TRPML1 inh, RGS4 inh, TRPML1 agonist)
CCOC(=O)c1ccc(NC(=O)NCc2ccccc2OC)cc1	TRPV1 agonist 84
CCN(CC)c1ccc(C(=O)NNC(=O)CCNC(=O)c2ccccc2)cc1	RGS4 inh inconclusive
CCCOc1ccccc1/C=C(\C#N)C(=O)Nc1cccc(C)n1	none
COc1ccc(-c2sc3ccccc3c2C#Cc2cncn2C)cc1	A-T KAP1 phos 31.6µM (no result: TRPV1 agonist, TRPV1 PAM)
COC(=O)c1[nH]c2ccc(C)cc2c1NC(=O)CN1CCCC(C)(C)C1	TRPV1 agonist 89
CC(=O)c1ccc(-c2ccc(C(=O)N3CCC(C(N)=O)CC3)o2)cc1	none
O=C(Nc1ccc(F)cc1)c1ccc2ncsc2c1	TRPV1 agonist 93
CCCCCCSc1cccc(-c2nc3cc(C)ccn3c2NCc2ccccc2)c1	TRPV1 agonist inconclusive, A-T KAP1 phos 20µM
N#C/C(=C/c1ccc(N2CCCCC2)o1)C(=O)Nc1ccc(Cl)cc1	TRPML1 agonist 61, TRPV1 agonist inconclusive
CCOc1ccc(NC(=O)C(Cc2ccccc2)N2C(=O)c3cccc4cccc(c34)C2=O)cc1 (stereo unspecified)	TRPML1 agonist 61
CCCCCCCC(=O)N/N=C(\C)c1ccc(O)cc1O	TRPML1 agonist 56.6
Cc1csc(NC(=O)CSc2nc3sc(C)c(C)c3c(=O)[nH]2)n1	none
CCOC(=O)c1[nH]c2ccc(C)cc2c1NC(=O)CN1CCCCC1	TRPV1 agonist inconclusive
C=CCN1c2ccccc2[C@]23C[C@@H](C(=O)OC)N(C(C)=O)C2=NC(C(=O)OC)=C(C(=O)OC)[C@H]13	A-T KAP1 phos 13µM
Cc1nc(N2CCN(c3ccccn3)CC2)c2c(C)c(C(=O)Nc3ccc(Br)cc3C)sc2n1	TRPML1 agonist 55
O=C(Cn1c(-c2ccccc2)noc1=O)N1CCC(Cc2ccccc2)CC1	TRPV1 agonist inconclusive
O=c1cc(-c2ccccc2)oc2cccc(O)c12	RGS4 inh 8.4µM! (no result: TRPML1 inh, TRPML1 agonist, TRPV1 agonist, A-T KAP1 phos, TRPV1 PAM)
O=C(/C=C/c1ccccc1Cl)N1CCOCC1	TRPV1 agonist inconclusive
CC(=O)c1ccc(NC(=O)N2CCN(c3ccc(C)cc3)C(C)C2)cc1 (stereo unspecified)	TRPV1 agonist 84
Cc1ccc(S(=O)(=O)CC(c2ccccc2)N2CCCCC2)cc1 (stereo unspecified)	none
CCOC(=O)c1cnc2nc(NCc3cccc(Br)c3)[nH]n2c1=O	none (no result: TRPV1 agonist, A-T KAP1 phos, TRPV1 PAM)
O=C(Nc1ccc(N2CCOCC2)cc1)c1ccc2ncsc2c1	none (no result: TRPV1 agonist, TRPV1 PAM)
O=C(O)c1sccc1Oc1ccc(NS(=O)(=O)c2cccc(F)c2)cc1	A-T KAP1 phos 45µM
CC(C)(C)NC(=O)c1cccc(NC(=O)c2ccc3c(c2)C(=O)N(C(C)(C)C)C3=O)c1	none
Nc1ccc2nc3c(=O)n(CCc4ccccc4)c(=O)[nH]c3nc2c1	TRPML1 agonist 74.9, TRPV1 agonist 107.3
CCOC(=O)C(C#N)=CN1CCN(C(=O)CCCl)c2ccccc21	none (no result: TRPV1 agonist, A-T KAP1 phos, TRPV1 PAM)
Cc1ccc(NC(=O)N2CCN(c3ccc(Cl)c(Cl)c3)CC2)cc1	none (no result: TRPV1 agonist, A-T KAP1 phos, TRPV1 PAM)
O=C(NCC1(c2ccccc2)CCCC1)c1ccc(Br)o1	TRPML1 agonist 69.7, TRPV1 agonist inconclusive
NS(=O)(=O)c1ccc(N2N=C(c3ccccc3)CC2c2cccc(F)c2)cc1 (stereo unspecified)	A-T KAP1 phos 40µM
CS(=O)(=O)c1ccc(C(=O)Nc2ccc(N3CCCCC3)cc2)c(Cl)c1	TRPV1 agonist 83.4
CC1(C)N=C(N)N=C(N)N1c1cccc(CN)c1	A-T KAP1 phos 28µM
CCCCCCSc1cccc(-c2nc3ccccn3c2NCc2ccccc2)c1	none (no result: TRPV1 agonist, TRPV1 PAM)
CCC(C)Sc1cccc(-c2nc3ccc(Cl)cn3c2NCc2ccccc2)c1 (stereo unspecified)	TRPV1 agonist 87.4, A-T KAP1 phos 20µM
Cc1ccccc1OCC(=O)NCC(=O)OCC(=O)c1ccc([N+](=O)[O-])cc1	none
